Experimental data from the supplement of paper PMC6555819.

What follows are sequences tested on RARg homodimer (NR concentration 270 nM) (assay: PBM binding z-score (relative to random genomic background probes); higher = stronger binding; sequences stand for … in GC…GCGATTGACAGCGTAGAATGAAGG).
How it was run: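 Each nuclear receptor dimer, without ligand, was incubated for 1 h on custom Agilent 4×180K protein-binding microarrays. Binding was detected with antibodies against each partner (one per run), and scanned fluorescence was regression-normalized. The binding z-scores are referenced to random human genomic background probes.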
ATCGAAAGGTCGTGTGGTGAGTATACAGAAAGGC was tested, and the PBM binding z-score was 3.83. Work on CGTCCAAGGTCATCGGAGGTCAGTGAAGACAGAT yielded a PBM binding z-score of 7.72. CCATACAGGTGAGAAGGTAACTCAGCCTCGATTA gave a PBM binding z-score of 0.72. For ATCGAAAGGTCGACGAGGTGAGTCTACACCGTTT, the PBM binding z-score was 3.95. Work on CCTCGAAGGACAGAAGGTCAGAGCTGTCCGCTTT yielded a PBM binding z-score of 2.98. CCTATTAGTTGACCGTAAGGGCAACCGAAGCTCG showed a PBM binding z-score of 1.51. In the case of TAGCCTAGGTCATGCAGGGGCCAGTATAGAAAGC, the PBM binding z-score is reported as 4.48. With CCTACTCGGCCATTCAGAGGTCATTGATCATATG the PBM binding z-score was 3.64. In the case of CCTCGGAGGACAGAAGGTCAGAGCTGTCCGCTTT, the PBM binding z-score is reported as 2.55. GCGACTGGTGCAAAGCAGGTTACCATAAGGTTGG gave a PBM binding z-score of -0.317. In the case of CGTCCAAGGTCAGAGAGGTCAATGAATGCCGAGT, the PBM binding z-score is reported as 7.52. Sequence CCTATTAGTTGACCATAAGGGCTACCGAAGCTCG has a PBM binding z-score of 0.633. Sequence CAAACTAGGGCACAGAGGTCAAAGTCCGTGCGTA has a PBM binding z-score of 5.63. In the case of TAGCCCAGGTCATGCGGGCCAGTATAGTGTCGGC, the PBM binding z-score is reported as 3.99. CCGAGTTGGTTATGGGGCATTCAGGCAACGGTGA showed a PBM binding z-score of -0.319. Sequence GCTACAGGGTCAAGGCCAGAGTACGCGTATTGAT has a PBM binding z-score of 5.17. CCTACTGGGCCATCATGTCATTGATATCAACGTT was tested, and the PBM binding z-score was 0.415. Sequence TCATATAGGTAAGACAGGTGAAAGTCGGCATCTA has a PBM binding z-score of 0.411. Work on CCTAGTTGGTGAAGGTCACACACGCTATAGGTAC yielded a PBM binding z-score of 4.06. ATCTCTAGGTAAACATAGTTCAGTGAATGCAAAT gave a PBM binding z-score of 0.928. TCATATAGGTAATTCAGGTGAAAGTCGGCATCTA showed a PBM binding z-score of 0.241. CCTAGCTGGCCAGGGTCACTCAAGCATTTCGCTT gave a PBM binding z-score of 2.03. With TCATATAGGTAGAGGTGAAAGTCGAACGATATGA the PBM binding z-score was 1.11. TCGAGTAGGTTAGGAGCATTCAGAATGGCGTCGA was tested, and the PBM binding z-score was -0.317. ACTTACGGGGCAACGAGGTTATAGCACGCGTATA was tested, and the PBM binding z-score was 1.76. For AGAATGAGGTTATTAAGATCTGGGAATTGCGGTC, the PBM binding z-score was 0.692. Work on CCTGCTAGGCCAATGGTCAGCTAAAGCAGCTCGC yielded a PBM binding z-score of 0.173. CGTCCAAGGTCAAAGGAGGTCAGTGAAGACAGAT showed a PBM binding z-score of 7.08. Sequence CGAACTAGGTCAGAACAGGACAGTGAGGGATGAT has a PBM binding z-score of 3.18. In the case of TCATATAGGTAAGGGTGAAAGTCGAACGATATGA, the PBM binding z-score is reported as 0.595. Work on CAAACTAGGTTACGAAAGGTCAAAGTCGAATGAC yielded a PBM binding z-score of 5.88. TCTAATAGTTGAAGGGCAACCGACGAGTCCGTTT gave a PBM binding z-score of 0.887. In the case of GCTGCTAGGTCAGGTAGGTCAGCTAACGGGTACG, the PBM binding z-score is reported as 4.85. For CCTTACGGGTCACTTCAGGTTATAGCATCGGAGT, the PBM binding z-score was 4.1. CCGACTGGGGCAAAGGTTACCATACTCAGTACGA showed a PBM binding z-score of 1.78. In the case of GATACAGGGTTAGCTAGAGGCCAGAGTATGGAAA, the PBM binding z-score is reported as 0.756. GCGACTGGGGCAAAGCAGGTTACCTTAAGGTTGG gave a PBM binding z-score of 0.229. Work on GCGACTGGGGCATCAGCAGGTTACCATCACTTAA yielded a PBM binding z-score of 0.45. Work on AGAATGAGGTTATTAGGATCAGGGAATTGCGGTC yielded a PBM binding z-score of 0.986. In the case of ATACCATGGTGATCGTGAGGTCGTTGATACTAAC, the PBM binding z-score is reported as 0.264.
